Publication PMC4336329 (PLoS ONE, 2015)
About 14,000 (4.5%) of roughly 310,000 compounds showed an effect of 50% or more. Effects have a minus sign here. The list comes from a sample in which strong results are over-represented; it also holds similar structures and randomly drawn compounds.

What follows are molecules tested against human ether-à-go-go-related gene (hERG) potassium channel (human, UniProt Q12809) (assay: primary screen, population patch clamp on CHO cells stably expressing hERG; higher = less effect of the substance).
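Also: peak tail current of the secondary pulse compared with the same well before compound.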

Chain of human ether-à-go-go-related gene (hERG) potassium channel (Q12809 whole entry, looked up): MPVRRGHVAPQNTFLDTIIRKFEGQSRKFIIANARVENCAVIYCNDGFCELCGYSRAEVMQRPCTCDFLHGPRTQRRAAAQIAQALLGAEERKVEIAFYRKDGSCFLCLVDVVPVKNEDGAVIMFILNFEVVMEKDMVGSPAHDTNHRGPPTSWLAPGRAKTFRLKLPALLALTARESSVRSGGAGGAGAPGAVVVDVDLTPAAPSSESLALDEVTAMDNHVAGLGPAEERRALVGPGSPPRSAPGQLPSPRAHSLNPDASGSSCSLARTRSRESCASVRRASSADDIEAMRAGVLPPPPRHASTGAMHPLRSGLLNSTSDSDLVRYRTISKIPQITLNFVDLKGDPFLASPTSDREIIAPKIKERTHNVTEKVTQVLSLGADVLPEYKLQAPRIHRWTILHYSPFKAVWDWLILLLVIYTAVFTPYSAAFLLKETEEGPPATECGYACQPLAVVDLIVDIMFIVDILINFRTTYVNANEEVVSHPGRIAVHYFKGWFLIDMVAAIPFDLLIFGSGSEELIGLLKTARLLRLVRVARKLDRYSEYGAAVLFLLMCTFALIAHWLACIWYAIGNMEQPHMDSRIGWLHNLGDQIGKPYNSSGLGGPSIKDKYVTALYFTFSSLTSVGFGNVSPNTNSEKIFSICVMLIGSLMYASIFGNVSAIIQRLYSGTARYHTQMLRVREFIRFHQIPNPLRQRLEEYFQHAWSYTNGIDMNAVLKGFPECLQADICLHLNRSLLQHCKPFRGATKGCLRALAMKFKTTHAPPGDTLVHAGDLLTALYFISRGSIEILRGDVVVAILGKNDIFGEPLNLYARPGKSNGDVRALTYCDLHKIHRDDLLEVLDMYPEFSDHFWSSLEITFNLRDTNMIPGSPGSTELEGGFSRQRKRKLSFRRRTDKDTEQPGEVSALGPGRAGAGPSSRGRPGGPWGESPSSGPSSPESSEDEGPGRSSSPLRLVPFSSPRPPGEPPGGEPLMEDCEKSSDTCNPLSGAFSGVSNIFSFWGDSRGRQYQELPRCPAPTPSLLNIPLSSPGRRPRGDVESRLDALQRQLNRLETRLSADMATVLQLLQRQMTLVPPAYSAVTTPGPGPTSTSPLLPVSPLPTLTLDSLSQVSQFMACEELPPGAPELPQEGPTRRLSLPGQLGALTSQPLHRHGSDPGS

Row | SMILES | hERG current change (%, negative = inhibition) at 10uM [%]
1 | CN(C)/C=C/C(=O)c1ccc2noc(-c3cccc(F)c3)c2c1 | -50.2
2 | CCOCc1nnc(NC(=O)C2CC(=O)N(CCc3ccc(F)cc3)C2)s1 (stereo not shown) | 5.97
3 | NC(=O)C1CCN(C(=O)CSc2nc3ccccc3[nH]2)CC1 | 4.06
4 | c1ccc(CN2CCCC3(CCCN(Cc4nc(COc5ccccc5)no4)C3)C2)cc1 (stereo not shown) | -69.3
5 | COc1ccc(-n2c(-c3ccc(Br)cc3)c[n+]3c2SC(C)C3)cc1.[Br-] (stereo not shown) | -72.6
6 | O=C(NCc1ccco1)c1ccc(F)c(S(=O)(=O)N2CCCCC2)c1 | -11.3
7 | c1ccc(-c2nnc(OCc3cccnc3)c3ccccc23)cc1 | -83.2
8 | COc1ccc(CN2CCN(CCc3ccccc3)C(CCO)C2)cc1Cn1cncn1 (stereo not shown) | -35.8
9 | Cn1c(=O)c2[nH]c(-c3ccc(S(=O)(=O)O)cc3)nc2n(C)c1=O.O | 10.2
10 | COc1ccc(N2CCN(C(=O)c3ccc(C)c(NC(=O)c4ccco4)c3)CC2)cc1 | -74.8
11 | Cc1ccc(C(=O)N2CCN(c3ccc(NC(=O)COc4ccccc4C)cc3)CC2)cc1 | -73.6
12 | COc1ccc(N2CCN(C(C)C(=O)N3CC(C)OC(C)C3)CC2)cc1.O=C(O)C(=O)O (stereo not shown) | 18
13 | CC(C)C(c1nnnn1Cc1cccs1)N1CCN(C(=O)c2ccco2)CC1 (stereo not shown) | -31.6
14 | COC(=O)C(C)Oc1cc(C)cc2oc(=O)c3c(c12)CCC3 (stereo not shown) | -12.7
15 | O=C(Nc1cccc2ccccc12)/C(=C\c1cccc([N+](=O)[O-])c1)NC(=O)c1cccs1 | -70.1
16 | COc1ccc(CCN2CC(C(=O)NCc3ccccc3)CCC2=O)cc1 (stereo not shown) | -8.79
17 | Cc1sc(NC(=O)c2ccccc2F)c(CN2CCCCC2C)c1C (stereo not shown) | -7.58
18 | Fc1ccccc1N1CCN(Cc2c(F)cccc2F)CC1 | 7.89
19 | O=S(=O)(Nc1nc(CN2CCOCC2)nc2sc3c(c12)CCCC3)c1cc(F)ccc1F | -34.9
20 | CC1CCCCC1NC(=O)CCCCCn1c(=S)[nH]c2ccccc2c1=O (stereo not shown) | 7.63
21 | O=C(C1=C[C@H](c2ccc(Br)cc2)C[C@H](OCCCCO)O1)N1CCN(Cc2ccccc2)CC1 | -80.8
22 | COc1cccc(CN2CCN(Cc3ccc4c(NC(C)=O)cccc4n3)CC2CCO)c1 (stereo not shown) | 5.13
23 | Cc1cc(=O)oc2cc(OCC(=O)N3CCN(C(=O)C4COc5ccccc5O4)CC3)c(Cl)cc12 (stereo not shown) | -48
24 | COc1ccc(N2CCCC2)c(NC(=O)c2ccc([N+](=O)[O-])o2)c1 | 14
25 | Cc1ccc(S(=O)(=O)N(C)C)cc1NC(=O)COC(=O)Cc1ccsc1 | -79
26 | COc1ccc(CCN2C(=O)C(C)=C(C)C2=O)cc1OC | 11.7
27 | O=C(/C=C/c1cccc([N+](=O)[O-])c1)NCCSCc1c(Cl)cccc1Cl | -11.9

Row | SMILES | hERG current change (%, negative = inhibition) at 10uM [%]
28 | CCOC(=O)c1[nH]c2ccc(OC)cc2c1NC(=O)CCN1CCc2ccccc2C1 | -59.5
29 | COc1ccc(F)cc1CN1CCN(CC(=O)Nc2ccccc2C(=O)NC2CC2)CC1 | -87.6
30 | CCCCC(C(=O)O)C(C)CC(=O)Nc1nncs1 (stereo not shown) | 13.1
31 | Cc1ccc(S(=O)(=O)N(C(=O)c2ccncc2)c2ccc(OC(=O)c3ccncc3)cc2)c(C)c1 | -0.914
32 | FC(F)(F)c1cc(Sc2ccccc2)nc(-c2ccccn2)n1 | -19.3
33 | Cl.OCCN1CCN(CC(O)COCc2ccc3c(c2)OCO3)CC1 (stereo not shown) | -1.01
34 | CSc1ncc(C(=O)Nc2cccc(Cl)c2)c(C)n1 | 10.9
35 | CC(C)N1CCN(Cc2cc3c(cc2Cl)OCO3)CC1CCO (stereo not shown) | -2.34
36 | CCC(C)N1C(=O)N(C)C2NC(=O)NC21 (stereo not shown) | -2.9
37 | COc1ccc2oc(C(=O)OCC(=O)N3CCCC(C)C3)c(C)c2c1 (stereo not shown) | -39.4
38 | COc1ccc(-c2noc(N3CCC(C(=O)NCCCN4CC(C)CC(C)C4)CC3)n2)cc1 (stereo not shown) | -18.1
39 | Fc1ccccc1N1CCN(C2CCCN(Cc3ccccc3C(F)(F)F)C2)CC1 (stereo not shown) | -5.91
40 | CC(C)CC(NC(N)=O)C(=O)NCCc1ccc(Cl)cc1Cl (stereo not shown) | 3.07
41 | O=C(CCCOc1ccc(Cl)cc1)NCCc1ccccc1 | 5.77
42 | Cc1cc(C)n(-c2cc(N3CCN(C(=O)c4ccc(C(C)(C)C)cc4)CC3)ccc2[N+](=O)[O-])n1 | -34.4
43 | Cc1ccc(C)c(NS(=O)(=O)c2cc(C(=O)NCc3ccco3)ccc2C)c1 | -52.3
44 | N#CC[C@H](c1ccccc1)N1CCN(Cc2ccccc2)CCC1=O | -1.88
45 | O=c1c2c3c(sc2nc2n1N=C(c1cccs1)CS2)CCCC3 | 5.12
46 | CC1CSc2nnc(CCc3ccccc3)n21 (stereo not shown) | 8.26
47 | CCCCn1c(C)cc2cc(O)ccc21 | -16.8
48 | CCN1CCN(c2ccc(NC(C)=O)cc2Cl)CC1 | -1.19
49 | CC1CN(S(=O)(=O)c2ccc(C(=O)N(CCCN(C)C)c3nc4c(Cl)cccc4s3)cc2)CC(C)O1.Cl (stereo not shown) | -36.7
50 | COc1ccccc1N1CCN(C2=Nc3cccc4cccc2c34)CC1 | -71.5
51 | COc1ccc(N(CC(=O)N2CCc3ccccc32)S(=O)(=O)c2c(C)n[nH]c2C)cc1 | -18.6
52 | CCOc1ccc2c(c1)nc(NCCCO)n2Cc1ccccc1 | -20.3
53 | CCCCCN(C(=O)CCC(=O)OCC(=O)N(C)Cc1ccc(C)cc1)c1c(N)n(CCCC)c(=O)[nH]c1=O | 1.93
54 | COc1cccc(-c2nnc(SCC(=O)Nc3ccc4c(c3)OCCO4)n2Cc2ccco2)c1 | -15.1

Row | SMILES | hERG current change (%, negative = inhibition) at 10uM [%]
55 | CCCNC(=S)Nc1ccc(Oc2ccccc2)cc1 | -10.8
56 | CCOC(=O)c1nn(-c2ccc(C)cc2)c(=O)cc1OCC(=O)N1CCN(c2ccccc2)CC1 | -51.9
57 | COCc1cc(=O)[nH]c(Nc2nc(C)c3ccccc3n2)n1 | -8.74
58 | CCCC(=O)N1CCN(Cc2ccc3c(c2)OCO3)CC1 | -3.83
59 | CCN1C(=O)Nc2cccc3cccc1c23 | 1.65
60 | Cc1ccccc1N1CCN(C2CCCN(C(=O)c3ocnc3C)C2)CC1 (stereo not shown) | -16.9
61 | c1csc(-c2nnc(NC3CCCCC3)c3ccccc23)c1 | -75.4
62 | COc1ccccc1C1OC(c2cccc([N+](=O)[O-])c2)=NN1C(C)=O (stereo not shown) | -62
63 | Cc1ccc(OCC(=O)N/N=C/C=C/c2ccco2)cc1 | -45.9
64 | Cc1ccc(S(=O)(=O)Nc2ccc(N3CCOCC3)cc2)cc1C | 2.95
65 | Cc1ccc(S(=O)(=O)N2CCCC2C(=O)N(C)Cc2cccs2)cc1 (stereo not shown) | -19.9
66 | COc1ccc(OCc2nc(N)nc(Nc3ccccc3OC)n2)cc1 | 9.46
67 | COc1ccc(NC(=O)CSCc2ccc([N+](=O)[O-])cc2)cc1OC | -17.5
68 | CCN1C(=O)c2cccc3c(NC(=O)c4ccccc4)ccc1c23 | 9.37
69 | O=[N+]([O-])c1ccccc1S(=O)(=O)N1CCN(C2CCN(Cc3ccccc3)CC2)CC1 | -51.9
70 | COc1ccc(-n2c(Cc3cccn3C)nnc2SCC(=O)Nc2ccc(F)cc2F)cc1 | -57.4
71 | Cc1cc(C)cc(NC(=S)NCCCO)c1 | -0.803
72 | COc1ccc(NC(=O)C2CC2)cc1-n1cnnn1 | 5.86
73 | COc1cccc(CNC(=O)c2nnn(CC(=O)Nc3ccc(C)c(C)c3)c2N)c1 | 1.8
74 | c1ccc(Cn2ncc3c(Nc4ccccc4)ncnc32)cc1 | 6.01
75 | O=C(NCCNC1CCN(Cc2ccccc2)CC1)c1cccs1 | -15.2
76 | COCCNC(=O)CSc1nc2ccccc2c(=O)n1CCC(=O)N1CCN(c2ccccc2)CC1 | -35
77 | CC(=O)N1N=C(c2ccc3nccnc3c2)CC1c1ccccc1 (stereo not shown) | -34.9
78 | O=CN1CCN(S(=O)(=O)c2ccc(Cl)c(C(=O)O)c2)CC1 | -2.45
79 | Cc1ccc(OP(=O)(NC(C)c2ccccc2)Oc2ccc(C)cc2)cc1 (stereo not shown) | 17.6
